PubChem BioAssay (Tox21)
Results filed as inconclusive are left out. Activity calls are given as the source filed them. The call rests on the fitted dose curve; in most records, active means well fitted cell-killing curve with a large enough effect in the repeat runs; inconclusive means weak or mixed curves, or effect the other way; inactive means no such curve, though single readings can be large or run the other way.

Experiment: qHTS assay to identify small molecule antagonists of the thyroid receptor (TR) signaling pathway - cell viability counter screen (AID 743064); further: nearly all actives have a fitted effect of over 50% in size
Conditions: GH3.TRE-Luc viability, CellTiter-Fluor, 24 h; series mostly up to 70.3 µM; activity change, negative = cytotoxic: at the top concentration
Text: National Center for Advancing Translational Sciences [NCATS]
NIH Chemical Genomics Center [NCGC]
U.S. Environmental Protection Agency [EPA]
National Institutes of Environmental Health Sciences [NIEHS]
National Toxicology Program [NTP]
U.S. Food and Drug Administration [FDA]
Thyroid receptor (TR), a nuclear hormone receptor, plays an important role in development, proliferation, differentiation, metabolism, brain function, and cardiovascular system. […] To profile the Tox21 10K compound library in TR signaling, a cell-based GH3-TRE-Luc assay (GH3.TRE-Luc cell line, developed by the laboratory of Dr. Albertinka J. Murk, Wageningen University) was used to measure the inhibition of TR. GH3 (rat pituitary tumor) cells stably expressing a TR activity sensor consisting of two TR response elements and a luciferase reporter gene. The cytotoxicity of the Tox21 compound library against the GH3.TRE-Luc cell line was tested in parallel by measuring the cell viability using CellTiter-Fluor assay (Promega, Madison, WI) in the same wells.
Tox21 Assay Protocol Summary:
GH3.TRE-Luc cells were dispensed at 1500 cells/4 uL/well into 1536-well white solid bottom plates using a Multidrop Combi dispenser (Thermo Fisher Scientific Inc., Waltham, MA). After the assay plates were incubated at 37 C for 4 hours, 23 nL of library compound or DMSO controls was transferred to the assay plates by a pintool station (Kalypsys, San Diego, CA), followed by addition of 1 ul of T3 (1 nM, final concentration in the wells) to stimulate TR transactivation. The assay plates were incubated at 37 C for 23.5 h, and then 1 uL of CellTiter-Fluor reagent (Promega, Madision, WI) of measuring cytotoxicity was added to each well using a Bioraptr Flying Reagent Dispenser (FRD) workstation (Beckman Coulter, Indianapolis, IN, USA). The plates were incubated at 37C and 5% CO2 for additional 30 min, and fluorescence intensity was measured by a ViewLux plate reader (PerkinElmer, Shelton, CT).
On the % scale 0 is the no-effect control and ±100 the full control effect; potency means the concentration at half of the fitted maximal effect.

Row | Compound | activity change, negative = cytotoxic | Potency
1 | O=C1CN=C(c2ccccc2)c2cc([N+](=O)[O-])ccc2N1 | 1.15% (inactive) | 
2 | COc1cc2c(cc1OC)[C@@]13CCN4CC5=CCO[C@H]6CC(=O)N2[C@H]1[C@H]6[C@H]5C[C@H]43 |  | inactive
3 | CCN(Cc1ccc(Cl)nc1)/C(=C/[N+](=O)[O-])NC | -0.143% (inactive) | 
4 | CC1CN1P(=O)(N1CC1C)N1CC1C (stereo not given) | 3.54% (inactive) | 
5 | CCOP(=S)(OCC)SCSc1ccc(Cl)cc1 |  | inactive
6 | CCOP(=S)(OCC)Oc1cc(-c2ccccc2)on1 | 1.42% (inactive) | 
7 | CCCCOC(=O)c1ccccc1C(=O)O | -0.193% (inactive) | 
8 | CC1(C)COP(Oc2ccccc2)OC1 | -0.823% (inactive) | 
9 | CNC(=O)N(C)c1nc2ccccc2s1 | -22% (inactive) | 
10 | CN1CCC(O)(c2ccc(F)cc2)C(C(=O)c2ccc(F)cc2)C1 (stereo not given) |  | 21.1 µM (active)
11 | CCC1(c2ccccc2)C(=O)NC(=O)NC1=O |  | inactive
12 | CNNC | -8.58% [at 95 µM] (inactive) | 
13 | Fc1ccc(C2(Cn3cncn3)OC2c2ccccc2Cl)cc1 (stereo not given) | -20.1% (inactive) | 
14 | O=[N+]([O-])c1cccc2cccnc12 | -1.71% [at 95 µM] (inactive) | 
15 | ClCC(Cl)(Cl)Cl | -0.61% [at 95 µM] (inactive) | 
16 | O=C(O)c1ccc2[nH]cc(CCCCN3CC=C(c4ccccc4)CC3)c2c1 | 6.64% (inactive) | 
17 | Cc1nnc2n1-c1sc(CCC(=O)N3CCOCC3)cc1C(c1ccccc1Cl)=NC2 |  | inactive
18 | CCc1cc2c(s1)-n1c(C)nnc1CN=C2c1ccccc1Cl | -29.4% (inactive) | 
19 | CCCCOP(=O)(O)OCCCC | 19.5% (inactive) | 
20 | CC1=NNC(=O)N(/N=C/c2cccnc2)C1 | 26.1% (inactive) | 

Row | Compound | activity change, negative = cytotoxic | Potency
21 | O=C(CCCN1CCC(n2c(=O)[nH]c3ccccc32)CC1)c1ccc(F)cc1 | -1.76% [at 32.5 µM] (inactive) | 
22 | Cc1cnc[nH]1 | 6.64% (inactive) | 
23 | Nc1cc(Cl)ccc1O |  | 23.5 µM (active)
24 | CCOP(=S)(OCC)SCSP(=S)(OCC)OCC | 20.1% (inactive) | 
25 | Cc1cc(C)c(C(=O)P(=O)(C(=O)c2c(C)cc(C)cc2C)c2ccccc2)c(C)c1 | -24.7% (inactive) | 
26 | CC(C=O)Cc1ccc2c(c1)OCO2 (stereo not given) | -0.0447% (inactive) | 
27 | CC(N)=S | 2.04% (inactive) | 
28 | O=[N+]([O-])c1cccc2c([N+](=O)[O-])cccc12 | -8.42% [at 95 µM] (inactive) | 
29 | CN1CCN(C(=O)O[C@H]2c3nccnc3C(=O)N2c2ccc(Cl)cn2)CC1 | 10.8% (inactive) | 
30 | CCCCc1ccc(O)cc1 | -9.44% (inactive) | 
31 | C1CCC(C2CCCCC2)CC1 | 1.34% (inactive) | 
32 | N#CCNCC#N | 28.2% (inactive) | 
33 | OCCSCSCCO | 1.45% (inactive) | 
34 | CCCSC(=O)N(CCC)CCC | 28.2% (inactive) | 
35 | CC(C)(C)OC(=O)c1ncn2c1[C@@H]1CCCN1C(=O)c1c(Br)cccc1-2 | 14.1% (inactive) | 
36 | CC1CCC(=O)O1 (stereo not given) | 2.53% (inactive) | 
37 | CC(CCc1ccccc1)NC(C)C(O)c1ccc(O)cc1 (stereo not given) |  | 16.8 µM (active)
38 | O=NN1CCN(N=O)CC1 | -0.616% (inactive) | 
39 | O=C(Cc1ccccc1)OCc1ccccc1 | -2.31% [at 95 µM] (inactive) | 
40 | Cc1coc2c1CCC(C)C2 (stereo not given) | -10.4% [at 95 µM] (inactive) | 
